Source: PubChem BioAssay (Tox21)
Inconclusive results are not listed. A call without a number means that no potency is given here. Calls of active or inactive are those of the source. Calls come from the whole dose curve; as a rule, active = well fitted activation curve with a large enough effect in the signal ratio in the repeat runs, with a control signal flat (not every such curve was filed as active); inconclusive = weak or mixed curves; inactive = flat fitted curve, though single readings scatter; the % refers to the signal ratio.

Test: qHTS assay for small molecule activators of the heat shock response signaling pathway (AID 743210)
Settings: HeLa HSE-bla reporter, beta-lactamase ratio, 5 h; series mostly up to 62.6 µM
Source text: U.S. Tox21 Program National Center for Advancing Translational Sciences [NCATS] NIH Chemical Genomics Center [NCGC] U.S. Environmental Protection Agency [EPA] National Institutes of Environmental Health Sciences [NIEHS] National Toxicology Program [NTP] U.S. Food and Drug Administration [FDA] Tox21 Assay Overview: Various chemicals, environmental and physiological stress conditions may lead to the activation of heat shock response/ unfolded protein response (HSR/UPR). There are three heat shock transcription factors (HSFs) (HSF-1, -2, and -4) mediating transcriptional regulation of the human HSR. To identify the compounds that activate HSR signaling, HSE-bla HeLa cell line (Invitrogen, Carlsbad, CA, USA) containing a beta-lactamase reporter gene under the control of the heat shock response elements was used to screen the Tox21 10K compound library.
Tox21 Assay Protocol Summary: The CellSensor HSE-bla HeLa cells (Invitrogen, Carlsbad, CA, USA) were dispensed at 1500 cells/6uL/well into 1536-well black wall/clear bottom plates using a Multidrop combi (Thermo Fisher Scientific, Waltham, MA) dispenser. After the assay plates were incubated at 37 C and 5% CO2 overnight, 23 nL of compounds dissolved in DMSO, positive controls or DMSO only was transferred to the assay plate by a Pintool station (Kalypsys, San Diego, CA). The plates were incubated at 37 C for 5 h. After 1 uL of LiveBLAzerTM B/G FRET substrate was added using a Flying Reagent Dispenser (Beckman Coulter, Indianapolis, IN, USA), the plates were incubated at room temperature for 2.5 h, and fluorescence intensity was measured by an Envision plate reader (PerkinElmer, Shelton, CT).

Compound | Potency
CC(C)OC(=O)C(C)(C)Oc1ccc(C(=O)c2ccc(Cl)cc2)cc1 | inactive
Cc1cccc(C(=O)O)c1 | inactive
c1ccncc1 | inactive
CC(=O)CC/C=C(\C)CCC=C(C)C | inactive
O=C(c1ccccc1)c1ccccc1O | inactive
NC=O | inactive
O=C(c1ccccc1)c1ccc(O)cc1O | inactive
CN(C)CCN(Cc1cccs1)c1ccccn1 | inactive
Brc1cc(Oc2cc(Br)c(Br)c(Br)c2Br)c(Br)c(Br)c1Br | inactive
O=CCCCC=O | inactive
O=C(/C=C/C=C/c1ccc2c(c1)OCO2)N1CCCCC1 | inactive
c1ccc2cc(Nc3ccc(Nc4ccc5ccccc5c4)cc3)ccc2c1 | inactive
O=P(O)(O)O | inactive
Nc1ncn([C@@H]2O[C@H](CO)[C@@H](O)[C@H]2O)c(=O)n1 | inactive
CN1C(C(=O)Nc2ccccn2)=C(O)c2ccccc2S1(=O)=O | inactive
COC(C)COC(C)COC(C)CO (stereo not given) | inactive
Nc1ccccc1N | inactive
NNc1ccc(C(=O)O)cc1 | inactive
COc1c(Cl)c(Cl)c(Cl)c(Cl)c1Cl | inactive
Nc1ncnc2nc[nH]c12 | inactive

Compound | Potency
CCC(C)c1ccccc1O (stereo not given) | inactive
C#C[C@]1(O)CC[C@H]2[C@@H]3CCC4=Cc5oncc5C[C@]4(C)[C@H]3CC[C@@]21C | inactive
C[C@]12CCC(=O)C=C1CC[C@@H]1[C@@H]2C(=O)C[C@@]2(C)[C@H]1CC[C@]2(O)C(=O)CO | inactive
CCCCCCCCCC(=O)OC | inactive
CC(C)OC=O | inactive
COc1ccc(OC)c(C(O)CNC(=O)CN)c1 (stereo not given) | inactive
O=C(OCc1ccccc1)c1ccccc1O | inactive
CC(C(=O)O)c1cccc(C(=O)c2ccccc2)c1 (stereo not given) | inactive
CC1=CCC(C(C)(C)O)CC1 (stereo not given) | inactive
Cc1cccc([N+](=O)[O-])c1C | inactive
C=C(C)C1CC=C(C)CC1 (stereo not given) | inactive
C#C[C@]1(O)CC[C@H]2[C@@H]3CCc4cc(OC)ccc4[C@H]3CC[C@@]21C | inactive
c1cc(-c2ccncc2)ccn1 | inactive
CCCCNS(=O)(=O)c1ccccc1 | inactive
O=C(Nc1ccc(Cl)cc1)Nc1ccc(Cl)c(Cl)c1 | inactive
CC(CCC(=O)O)(c1ccc(O)cc1)c1ccc(O)cc1 | inactive
c1ccc2c(c1)Oc1ccccc1S2 | inactive
CCCCC(CC)COCC1CO1 (stereo not given) | inactive
Cc1ccc(C)c(O)c1C | inactive
CCCCC(CC)COP(=O)(OCC(CC)CCCC)OCC(CC)CCCC (stereo not given) | inactive
